Reference: PubChem BioAssay (NCI)
About 83,000 compounds went through this panel and 20% of them were active in at least one assay; those are over-represented in the sample as a whole.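 Interpretation: 100, growth as untreated; towards 0, rising growth inhibition; 0, no net growth; 0 to -100, cell death. Compounds scoring below 10 were considered active.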 Active and inactive are the calls of the source.

test system: HL-60(TB) leukemia; assay: NCI-60 one-dose screen, 48 h (100 = growth as untreated, 0 = no growth, -100 = all killed); conditions: 10 µM unless noted

Row | Compound | growth
1 | CCCCC[C@H](O)C/C=C1/C(=O)C=C[C@@H]1C/C=C\CCCC(=O)OC | 25.1% (inactive)
2 | C#CC#CC#CC#CC#CC#CC#CC#CCC1OC[C@H](COC(=O)O[C@@H](C(=O)O[C@H]2C[C@@]3(O)[C@@H](OC(=O)c4ccccc4)[C@@H]4[C@]5(OC(C)=O)CO[C@@H]5C[C@H](O)[C@@]4(C)C(=O)[C@H](OC(C)=O)C(=C2C)C3(C)C)[C@@H](NC(=O)c2ccccc2)c2ccccc2)O1 (stereo not given in full) | 8.1% (active)
3 | N#C/C(=C\c1ccc(-c2ccccc2)o1)c1nc(-c2ccco2)cs1 | 99.3% (inactive)
4 | Cc1cccc(N2CCN(CC(O)COc3ccc(Cl)cc3)CC2)c1 (stereo not given) | 123% (inactive)
5 | Cc1cc(NCc2cc(Nc3ccnc4cc(Cl)ccc34)ccc2F)nc(N2CCN(C)CC2)n1 | -46.6% (active)
6 | Cc1ncc(C(=O)Nc2ccc(CN3CCN(C)CC3)c(C(F)(F)F)c2)cc1C#Cc1c(N)ncc2ccc(C#N)cc12 | 45.8% (inactive)
7 | O=C(Nc1ccccc1)C(CCCCN1C(=O)c2ccccc2C1=O)N1C(=O)c2ccccc2C1=O (stereo not given) | 104% (inactive)
8 | O=C(O)c1ccc(-n2cc(/C=N/Nc3ccc(F)cc3)c(-c3cccc(C(F)(F)F)c3)n2)cc1 | 34.3% (inactive)
9 | CNC(=O)c1cc(Oc2cccc3nc(NC(=O)Nc4cc(C(F)(F)F)ccc4Cl)ccc23)ccn1 | 103% (inactive)
10 | CN1CCN(Cc2ccc(NC(=O)c3cncc(C#Cc4cncc5ncccc45)c3)cc2C(F)(F)F)CC1 | -3.29% (active)
11 | CNC(=O)c1cccc(Cn2nc(C)c(NC(=O)c3ccc(COc4ccc(C(F)(F)F)cc4C)cc3)c2C)c1 | 47.1% (inactive)
12 | COc1ccc(C(=O)c2cc3c(OC)c(OC)c(OC)cc3[nH]2)cc1 | 36.1% (inactive)
13 | O=C(/C=C/c1cc2ccccc2[nH]c1=O)c1ccc(O)cc1 | 16% (inactive)
14 | CCCCn1c(=O)c(-c2cc(-c3ccc(Cl)cc3)nc(-c3ccc(Cl)cc3)c2)cc2ccc(Cl)cc21 | 100% (inactive)
15 | O=C1C(Cl)=C(Nc2ccc(S(=O)(=O)N3CCOCC3)cc2)C(=O)c2ccccc21 | -17.7% (active)
16 | O=C1/C(=C\c2ccc(F)cc2)CN(C(=O)c2ccc([N+](=O)[O-])cc2)C/C1=C\c1ccc(F)cc1 | 65.1% (inactive)
17 | Nc1nc(Nc2cccnc2)sc1C(=O)c1ccccc1F | -35.6% (active)
18 | COc1cc2nc(Nc3cccc(Cl)c3)nc(N)c2cc1OC | 87.1% (inactive)
19 | S=C=Nc1ccc2ccccc2c1 | 91.7% (inactive)
20 | OCCN1CCN(CCCN2c3ccccc3Sc3ccc(C(F)(F)F)cc32)CC1 | 32.7% (inactive)

Row | Compound | growth
21 | O=C1/C(=C/c2ccc([N+](=O)[O-])s2)Oc2cc(Cl)ccc21 | -11.7% (active)
22 | CC1CCc2cc(F)cc3c(=O)c(C(=O)O)cn1c23 (stereo not given) | 107% (inactive)
23 | Nc1c(C(=O)c2ccccc2)sc2nc(-c3cccs3)ccc12 | 9.36% (active)
24 | S=C1SCN(Cc2ccccc2)CN1Cc1ccco1 | 32% (inactive)
25 | COc1cc(-c2nc(SCCC(C)C)nc(N3CCOCC3)c2C#N)cc(OC)c1OC | 95.2% (inactive)
26 | N#CC1=C(N)Oc2c(sc3c(F)cccc23)C1c1ccc([N+](=O)[O-])cc1 (stereo not given) | -7.41% (active)
27 | COc1cc2c(=O)n(CCN(C)C)c3c4cc5c(cc4ccc3c2cc1OC)OCO5 | 8.03% (active)
28 | c1ccc2c(Cc3csc4ccccc34)csc2c1 | 72% (inactive)
29 | CCN(CCCCCCN1CC(=O)N(CCCCCCN(CC)Cc2ccccc2OC)CC1=O)Cc1ccccc1OC | 60.6% (inactive)
30 | COc1ccc(/C=C/C(=O)c2ccc(NC(=O)CSc3nnc(-c4ccc(OC)c(OC)c4)n3-c3ccccc3)cc2)cc1 | 54.8% (inactive)
31 | OCCOCC(F)(F)F | -0.411% (active)
32 | CC/C(=C(/c1ccc(OCCN(C)C)cc1)c1ccc(OC(=O)CCCCC(=O)c2c(C)[nH]c(/C=C3\N=C(c4ccc[nH]4)C=C3OC)c2C)cc1)c1ccccc1 | 82.2% (inactive)
33 | COc1cc2c(cc1[N+](=O)[O-])-c1ccc([N+](=O)[O-])cc1/C2=N/NC(N)=S | 88.3% (inactive)
34 | CC1(C)OCC2OC3(C(=O)O)OC(C)(C)OC3C2O1 (stereo not given) | 98.2% (inactive)
35 | O=C(Cn1c[n+](CC(=O)c2ccc([N+](=O)[O-])cc2)c2ccccc21)Nc1cccc2cccnc12 | 61.9% (inactive)
36 | C=C1C(=O)O[C@H]2[C@H]1CC/C(COC(=O)NCc1ccc(Cn3c(=O)sn(CCCI)c3=O)cc1)=C\CC[C@@]1(C)O[C@@H]21 | -9.41% (active)
37 | COc1ccc(C(=O)/C=C/c2cccc(Nc3ccnc4cc(Cl)ccc34)c2)cc1 | 51.7% (inactive)
38 | C/C(=N\NC(=O)c1ccccc1N)c1ccccc1O | 40.8% (inactive)
39 | COc1ccc(N)c(-c2cc3c(c4c2[nH]c2ccc(OC)cc24)CCCC3)c1 | 78.8% (inactive)
40 | COC(=O)c1c2c(c(C)[n+]([O-])c1C)C(=O)C=C(NCc1ccccc1)C2=O | -31.4% (active)
